Sampled rows, rich in hits. Any-hit rate of the full collection: about 28%.
D1 mod: D1 CRE-luciferase signal change, two-sided – cell-based, HEK293 D1, dopamine EC30, D1 allosteric modulator project, primary screen; dopamine EC30 potentiation; actives deviate in either direction; B-score at 10 µM; 58,000 compounds, 5.9% hits;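 active means luminescence count or its row- and column-corrected plate score outside the 99.7% band of the plate's sample wells, on either side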
CYP2C9 act: human CYP2C9 activators, primary screen, biochemical, luminescence; recombinant CYP2C9, luciferin-H conversion; active compounds read high; factor 1 = untreated enzyme, 0 = blocked; activation factor at 5 µM; 96,000 compounds, 1.4% hits;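 active means activation factor of 2 or more for CYP2C9 at a 5 µM dose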;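 further: 0 = sulfaphenazole-blocked wells and 1 = vehicle-only wells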
CYP2C19 inh: blockers of cytochrome P450 2C19 activity – biochemical, luminescence, ADME assay, primary screen; inhibition, % at 5 µM; P33261; 96,000 compounds, 21% hits; CYP2C19 Supersomes, luciferin-H EGE luminescence, 30 min;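 active means CYP2C19 inhibition above a set limit at 5 µM in the primary screen, cut at about 50% in these data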;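 further: plate controls were negative control wells for no effect and 2.5 mM tranylcypromine positive control for full effect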
Target sequence (P33261 whole entry, looked up): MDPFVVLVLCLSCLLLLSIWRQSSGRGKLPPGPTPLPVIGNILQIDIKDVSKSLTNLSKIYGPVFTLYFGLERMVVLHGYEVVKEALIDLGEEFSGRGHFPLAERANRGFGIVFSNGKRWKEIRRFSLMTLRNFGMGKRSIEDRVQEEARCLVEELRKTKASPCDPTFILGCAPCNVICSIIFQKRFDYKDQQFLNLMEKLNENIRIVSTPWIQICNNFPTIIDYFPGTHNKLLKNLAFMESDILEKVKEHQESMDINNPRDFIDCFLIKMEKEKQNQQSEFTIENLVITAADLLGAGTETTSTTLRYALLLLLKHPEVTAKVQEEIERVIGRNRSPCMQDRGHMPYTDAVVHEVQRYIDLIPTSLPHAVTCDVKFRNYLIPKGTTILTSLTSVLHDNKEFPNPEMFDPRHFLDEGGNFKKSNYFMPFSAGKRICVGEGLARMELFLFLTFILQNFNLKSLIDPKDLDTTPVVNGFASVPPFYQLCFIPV
DAT uptake mod: changed hDAT dopamine uptake under cocaine IC80, either direction, primary screen, cocaine antagonist project, cell-based, LLC-PK1 hDAT, [14C]-dopamine uptake, MLSMR. Sodium-dependent dopamine transporter (Homo sapiens), Q01959. LLC-PK1 hDAT cells, [14C]-dopamine uptake with cocaine IC80; actives deviate in either direction. B-score at 10 µM. 110,000 compounds, 1.3% hits;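 active means Z score or B-score, a plate-position-corrected score, falls beyond the plate's 99.7% confidence bounds, in either direction; inactive means both scores lie inside the 99.7% bounds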;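 further: scored against the spread of the other compound wells on the same plate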
CYP2C9 inh: blockers of cytochrome P450 2C9 activity – biochemical, luminescence, ADME assay, primary screen; CYP2C9 Supersomes, luciferin-H conversion; 96,000 compounds, 20% hits; AID 777, 2007; inhibition, % at 5 µM; P11712;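 active means blocking of liver enzyme CYP2C9 beyond about 50% at 5 µM, limit read from the data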
CYP2C19 activ: human CYP2C19 activators, primary screen, biochemical, luminescence; recombinant CYP2C19, luciferin-H EGE luminescence; active compounds read high; 0 = fully inhibited enzyme, 1 = untreated enzyme; 96,000 tested, under 10 active; activation factor at 5 µM; Cytochrome P450 2C19 (Homo sapiens), P33261; AID 1025, 2008;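 active means activation factor of at least 2 at 5 µM in the primary screen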;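 further: 0 = wells with 2.5 mM tranylcypromine and 1 = vehicle-only wells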
The depositor's hits bear a star; nt = no result shown.

SMILES	D1 mod	CYP2C9 act	CYP2C19 inh	DAT uptake mod	CYP2C9 inh	CYP2C19 activ
Cc1c(NC(=S)/C=C2\N(C)c3ccccc3C2(C)C)c(=O)n(-c2ccccc2)n1C	nt	1.9	65*	2.1	-93	0.4
Nn1c(SCC(=O)N2CCN(S(=O)(=O)c3ccc(Cl)cc3)CC2)nnc1-c1cccs1	nt	0.5	36	0.92	50*	0.6
COc1ccc(CCNC(=O)Cc2cc(OCc3ccccc3)c(OC)cc2[N+](=O)[O-])cc1OC	nt	0.5	33	1.2	55*	0.7
CC1CC1C(=O)OCC(=O)NCc1ccc(Cl)cc1Cl (stereo not given)	nt	0.7	100*	nt	30	0
CCC(C)(C)NC(=O)CN(Cc1cccs1)C(=O)CCC(=O)Nc1nccs1	nt	0.9	25	0.12	14	0.8
COCCOC(=O)c1c(C)oc2ccc(O)c(CN3CCC(C)CC3)c12	-0.4	0.8	51*	-0.45	15	0.5
CNc1nc(OCC(F)(F)F)nc(N2CCOCC2)n1	nt	1	-3	-0.52	-2	1
Cc1sc(NC(=O)c2cccs2)c(C(N)=O)c1C	nt	0.2	66*	0.63	81*	0.3
COC(=O)C(Cc1ccccc1)NC(=O)CSc1nc(N)cc(=O)[nH]1 (stereo not given)	-0.071	0.9	1	-0.092	8	1
COc1ccc(-c2cn3c(C)c(C(=O)Nc4ccncc4)sc3n2)cc1	-3.3*	0.7	37	-0.28	30	0.6
CCN(CC(=O)Nc1ccc(OC)c(OC)c1)S(=O)(=O)c1ccc(C)cc1	-1.4	0.9	10	-0.66	12	0.9
COCCn1nnnc1C(c1ccc(C(F)(F)F)cc1)N1CCOCC1 (stereo not given)	nt	0.9	27	nt	13	0.7
COC(=O)c1[nH]c2ccc(C)cc2c1NC(=O)CCN1CCN(Cc2ccc3c(c2)OCO3)CC1	0.75	0.8	37	0.87	18	0.6
CCN1CCN(S(=O)(=O)c2ccc(OC)c(Br)c2)CC1	-0.13	2.6*	72*	-1.3	-159	0.3
O=C(NNc1ccc(C2CCCCC2)cc1)C(O)(c1ccccc1)c1cccs1 (stereo not given)	nt	0.7	17	0.94	28	0.8
COc1cccc(C2Nc3cc(Cl)c(S(N)(=O)=O)cc3S(=O)(=O)N2)c1 (stereo not given)	nt	0.9	-17	0.28	14	1.2
CCCC1(c2ccccc2)NC(=O)N(CCN2C(=O)c3ccccc3C2=O)C1=O (stereo not given)	nt	0.6	89*	0.076	38	0.1
Cn1nc(-c2ccc(C(=O)N3CCN(Cc4ccccc4)CC3)cc2)c2ccccc2c1=O	nt	0.3	69*	1.3	73*	0.3
COc1ccc(-c2csc(C)n2)cc1	nt	nt	nt	0.02	nt	nt
COC(=O)Cc1c(C)nc2nc(-c3ccco3)[nH]n2c1=O	-0.23	nt	nt	-0.4	nt	nt
CCN(CC)S(=O)(=O)c1ccc(S(=O)(=O)N(CC(=O)Nc2ccccc2)CC2CCCO2)cc1 (stereo not given)	nt	nt	nt	0.006	nt	nt
CCC(Sc1nnnn1-c1ccccc1)C(=O)NC(C)c1ccccc1 (stereo not given)	-0.12	0.6	74*	-0.04	44	0.3
CCN1C(=O)CC(C(=O)O)SC1=Nc1ccc(OC)cc1 (stereo not given)	0.79	1.1	-5	-1.1	-8	1
CCOc1ccc(NC(=O)c2cccc3c2C(=O)N(CCOC)C3)cc1	nt	0.3	20	-0.0044	72*	0.8
CCCn1nnnc1-c1cccc(Cl)c1	nt	0.9	39	-0.43	10	0.6
SMILES	D1 mod	CYP2C9 act	CYP2C19 inh	DAT uptake mod	CYP2C9 inh	CYP2C19 activ
O=S(=O)(N1CCCCC1)n1nnc2ccccc21	nt	1.2	82*	-0.22	-16	0.2
CC1=C(C(=O)Nc2ccccc2)C(c2ccc(C)o2)n2c(s/c(=C/c3ccccc3)c2=O)=N1 (stereo not given)	nt	0.1	72*	0.053	87*	0.3
Cc1ccc(S(=O)(=O)Nc2c(C)n(C)n(-c3ccccc3)c2=O)cc1C(=O)NCc1ccccn1	-0.13	1	-2	-0.9	-1	1
CCCCCCc1nnc(N)s1	nt	0.7	25	-0.014	28	0.7
O=C(CN1CCN(c2ccccc2)CC1)Nc1ccc(Oc2ccccc2)cc1	nt	0.8	1	0.0028	17	1
Cc1cc(C)nc(N(C#N)S(=O)(=O)c2ccccc2)n1	-0.27	0.6	20	0.043	38	0.8
COCCCNC(=O)c1cccc(C(=O)NCCCOC)c1	-0.47	1.1	3	-1.5	-12	1
Cn1c(Sc2ccc(Cl)cc2)c(C=O)c2ccccc21	nt	0	4	-0.047	96*	1
CCOC(=O)Cc1csc(NC(=O)CCS(=O)(=O)Cc2ccccc2)n1	-0.49	0.5	31	-0.61	53*	0.7
O=C(c1ccco1)N1CCN(C(c2cccs2)c2nnnn2C2CCCC2)CC1 (stereo not given)	nt	0.3	55*	0.74	68*	0.5
CC(=O)n1c2ccccc2c2ccccc21	nt	0.3	47	0.031	68*	0.5
COC(=O)c1ccc(CN(c2ccccn2)S(=O)(=O)c2ccccc2)cc1	nt	0.7	70*	-0.044	30	0.3
CC(=O)N1CCC(=NNS(=O)(=O)c2cccc([N+](=O)[O-])c2)CC1	nt	1.2	-10	0.84	-24	1.1
COc1ccc2[nH]c(O)c(NC(C)=O)c2c1	-0.28	0.4	8	0.6	63*	0.9
CN1CCC2(CC1)C1CN(C)CC=C1C(C#N)=C(N)C2(C#N)C#N (stereo not given)	nt	1	1	-0.0078	3	1
Cc1[nH]nc2c1C(Cc1ccccc1)C(C#N)=C(N)O2 (stereo not given)	nt	0.7	66*	0.89	33	0.3
O=C(Oc1cccc(NC(=O)c2ccco2)c1)c1ccc(Br)c(S(=O)(=O)N2CCCCC2)c1	nt	0.5	26	-1.2	48	0.7
COc1ccc(C(=O)Nc2nnc(-c3ccco3)s2)cc1	nt	0.8	54*	0.43	17	0.5
COc1ccccc1N1CCN(S(=O)(=O)c2ccc3c4c(cccc24)C(=O)N3C)CC1	-0.33	0.3	64*	0.48	72*	0.4
CCOC(=O)c1nn(-c2ccccc2F)c(-c2ccccc2)c1C(=O)c1ccccc1	nt	0.6	27	1.2	36	0.7

Screens (PubChem BioAssay)
